Reference: PubChem BioAssay (Tox21)
Results filed as inconclusive are left out. Calls of active or inactive are those of the source. Unless noted, calls follow the shape of the dose curve; as a rule, active = well fitted curve in the direction sought with a large enough effect in the repeat runs; inconclusive = weak or mixed curves; inactive = no such curve, though single readings can be large; an effect the other way counts as inactive or inconclusive.

Experiments:
[1] = qHTS assay for small molecule agonists of the p53 signaling pathway - cell viability (AID 651633; calls by dose curve;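 also: p53RE-bla HCT reporter cells with a stable beta-lactamase p53 reporter; series mostly up to about 83 µM; nearly all actives have a fitted effect of over 30% in size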)
Method in brief: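 p53RE-bla cells were treated with compound for 16 hours at 37 C. Cytotoxicity was then measured as CellTiter-Glo luminescence after 30 min at room temperature.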

[2] = qHTS assay for small molecules that induce genotoxicity in human embryonic kidney cells expressing luciferase-tagged ATAD5 - cell viability (AID 651634; calls by dose curve; also: nearly all actives have a fitted effect of over 25% in size)
Method in brief: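 HEK293T ATAD5-luc cells, 2,000/well; compound 15.5 hr, 37C/5% CO2; CellTiter-Fluor 30 min, 37C; fluorescence read.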

[3] = qHTS assay for small molecule disruptors of the mitochondrial membrane potential - cell viability (AID 720634; calls by dose curve;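 also: human HepG2 liver cancer cells; series mostly up to about 83 µM; nearly all actives have a fitted effect of over 20% in size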)
Method in brief: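 Luminescence from CellTiter-Glo (ATP content) gave viability in HepG2 cells, read in the same wells as the MMP dye assay after 1 hr compound exposure at 37 C.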

[4] = qHTS assay for small molecule disruptors of the mitochondrial membrane potential (AID 720635); also: potency is read from the fitted curve at half-maximal effect
Method in brief: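 HepG2 cells exposed to compound 1 hr at 37C, then Mito-MPS dye 30 min. Ratio read of aggregate (540/590 nm) versus monomer (490/535 nm) fluorescence.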

[5] = qHTS assay to test for compound auto fluorescence at 590 nm (red) in HepG2 cells (AID 720674)
Method in brief: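 Seeding: 2,000 HepG2 cells/well, MEM/10% FBS, overnight 37 C. Dosing: compound vs DMSO. Incubation: 1 hr, 37 C, 5% CO2. Read: fluorescence 540 ex/590 em, Rose Bengal sodium as red reference.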

[6] = qHTS assay to test for compound auto fluorescence at 535 nm (green) in HepG2 cells (AID 720675)
[7] = qHTS assay to test for compound auto fluorescence at 460 nm (blue) in HEK293 cells (AID 720678)
Method in brief: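 HEK293 cells (2,000 per well, medium with 10% dialyzed FBS) attached for 4-5 hr at 37C, then received compound and stood overnight at 37C, 5% CO2. Blue fluorescence was read at Ex/Em 405/460 nm and expressed relative to triamterene.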

[8] = qHTS assay to test for compound auto fluorescence at 590 nm (red) in HEK293 cells (AID 720679)
Method in brief: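 HEK293 cells (2,000/well, medium with 10% dialyzed FBS) attached for 4-5 hr at 37C, received 23 nL compound and were incubated overnight at 37C, 5% CO2. Red fluorescence was then read at 540/590nm Ex/Em, referenced to Rose Bengal sodium.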

[9] = qHTS assay to test for compound auto fluorescence at 535 nm (green) in HEK293 cells (AID 720680)
[10] = qHTS assay to test for compound auto fluorescence at 460 nm (blue) in HEK293 cell free culture (AID 720681)
Method in brief: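 Compounds were added to cell-free DMEM with 10% FBS and fluorescence read directly. The blue channel used 405 nm excitation and 460 nm emission, with triamterene as the reference fluorophore.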

[11] = qHTS assay to test for compound auto fluorescence at 535 nm (green) in HEK293 cell free culture (AID 720682)
Method in brief: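 Fluorescein serves as the green reference fluorophore; each compound's intrinsic emission at 535 nm (excitation 485 nm) is reported as an equivalent amount of that dye, measured in serum-containing DMEM without cells.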

[12] = qHTS assay to test for compound auto fluorescence at 590 nm (red) in HepG2 cell free culture (AID 720684)
Method in brief: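 Auto fluorescence equivalency versus Rose Bengal sodium, red channel Ex/Em 540/590 nm; compounds in cell-free MEM/10% FBS; DMSO vehicle control.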

[13] = qHTS assay to test for compound auto fluorescence at 460 nm (blue) in HepG2 cell free culture (AID 720685)
Method in brief: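 Cell-free plates of MEM plus 10% FBS received 23 nL compound or DMSO vehicle; blue-channel (405/460 nm) intensity scored against triamterene as reference fluorophore.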

[14] = qHTS assay to test for compound auto fluorescence at 535 nm (green) in HepG2 cell free culture (AID 720686)
[15] = qHTS assay to test for compound auto fluorescence at 460 nm (blue) in HepG2 cells (AID 720687)
Method in brief: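 HepG2 cells in MEM with 10% FBS, attached overnight at 37 C, were exposed to compound or DMSO for 1 hr at 37 C, 5% CO2. Blue fluorescence was read at 405/460 nm, with triamterene as reference fluorophore.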

[16] = qHTS assay to test for compound auto fluorescence at 590 nm (red) in HEK293 cell free culture (AID 720683)
Method in brief: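 Cell-free wells of DMEM with 10% FBS received compound, and intrinsic fluorescence was read at excitation/emission 540/590 nm. Values expressed as equivalence to Rose Bengal sodium.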

[17] = target: Glucocorticoid receptor (Homo sapiens) (UniProt P04150); experiment: qHTS assay to identify small molecule agonists of the glucocorticoid receptor (GR) signaling pathway (AID 720691; active = well fitted activation curve with a large enough effect in the signal ratio in the repeat runs, not every such curve was filed as active; the % refers to the signal ratio)
Method in brief: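 HeLa GR-bla reporter line; cells pre-incubated 4 h, compound in DMSO 18 h at 37 C; LiveBLAzer B/G FRET substrate 2 h RT; fluorescence intensity read-out.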

[18] = target: Glucocorticoid receptor (Homo sapiens) (UniProt P04150); experiment: qHTS assay to identify small molecule antagonists of the glucocorticoid receptor (GR) signaling pathway (AID 720692; active = well fitted inhibition curve with a large enough effect in the signal ratio in the repeat runs, not every such curve was filed as active; the % refers to the signal ratio; also: potency is read from the fitted curve at half-maximal effect)
Method in brief: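 Read-out: beta-lactamase FRET substrate fluorescence, 2 h at room temperature, in HeLa cells stably carrying a GRE-driven bla reporter. Compounds were co-incubated with 5 nM dexamethasone agonist (final) for 18 h at 37 C.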

[19] = qHTS assay for small molecules that induce genotoxicity in human embryonic kidney cells expressing luciferase-tagged ATAD5 (AID 651632); also: nearly all actives have a fitted effect of over 15% in size
Method in brief: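 Luminescence read-out: after 16 hr compound exposure at 37C, ATAD5-luciferase HEK293T cells received Amplite, 30 min RT, then CCD imaging. A rise in signal marks genotoxic stress.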
% is scaled to controls: 0 for no effect and ±100 for the full control effect.

Chain of Glucocorticoid receptor (Homo sapiens) (P04150 whole entry, looked up): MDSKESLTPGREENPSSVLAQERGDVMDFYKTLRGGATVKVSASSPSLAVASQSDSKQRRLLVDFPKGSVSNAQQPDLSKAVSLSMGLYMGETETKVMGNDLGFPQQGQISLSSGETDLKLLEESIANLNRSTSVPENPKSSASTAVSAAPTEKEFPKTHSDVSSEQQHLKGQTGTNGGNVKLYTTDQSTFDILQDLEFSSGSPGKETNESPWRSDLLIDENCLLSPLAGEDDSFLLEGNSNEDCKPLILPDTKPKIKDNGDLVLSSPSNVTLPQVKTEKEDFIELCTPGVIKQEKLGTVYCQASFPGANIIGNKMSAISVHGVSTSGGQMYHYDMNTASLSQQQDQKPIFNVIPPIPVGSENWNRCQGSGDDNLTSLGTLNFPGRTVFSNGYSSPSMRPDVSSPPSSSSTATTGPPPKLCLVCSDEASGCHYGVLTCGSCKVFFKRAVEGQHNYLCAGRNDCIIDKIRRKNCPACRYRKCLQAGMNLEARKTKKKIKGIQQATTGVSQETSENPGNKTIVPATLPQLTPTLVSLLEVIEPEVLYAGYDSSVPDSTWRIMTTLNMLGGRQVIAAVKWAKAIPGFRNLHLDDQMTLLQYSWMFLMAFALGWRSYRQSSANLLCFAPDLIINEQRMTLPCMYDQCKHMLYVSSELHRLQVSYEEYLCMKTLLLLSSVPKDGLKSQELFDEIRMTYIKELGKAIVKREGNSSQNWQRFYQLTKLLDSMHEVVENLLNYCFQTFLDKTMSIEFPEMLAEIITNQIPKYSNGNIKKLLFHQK

O=C(Nc1ccc(C(=O)O)c(O)c1)c1ccccc1
inactive: Potency [1] | Potency [2] | outcome [3] | Potency [4] | outcome [5] | outcome [6] | Potency [7] | outcome [8] | outcome [9] | Potency [10] | outcome [11] | outcome [12] | Potency [13] | outcome [14] | Potency [15]

Nc1ccc(F)cc1
inactive: Potency [1] | Potency [2] | outcome [3] | outcome [5] | outcome [6] | Potency [7] | outcome [8] | outcome [9] | Potency [10] | outcome [11] | outcome [16] | outcome [12] | Potency [13] | outcome [14] | Potency [17] | Potency [18]

Cc1ccc2c(c1)CCCN2
inactive: Potency [19] | Potency [2] | outcome [3] | outcome [5] | outcome [6] | Potency [7] | outcome [8] | outcome [9] | Potency [10] | outcome [16] | outcome [12] | outcome [14] | Potency [15] | Potency [17] | Potency [18]

COc1cc(NC(C)CCCN)c2ncccc2c1 (stereo not given)
inactive: Potency [2] | fluorescence, relative to Rose Bengal [5] -0.0926% [at 18.6 µM] | fluorescence, % of fluorescein control [6] -0.0145% [at 18.6 µM] | fluorescence, % of triamterene [7] 1.22% [at 18.6 µM] | fluorescence, % of fluorescent control [8] -0.0138% [at 18.6 µM] | fluorescence, % of fluorescein [9] -0.0105% [at 18.6 µM] | fluorescence, % of fluorescent control [10] 1.01% [at 18.6 µM] | fluorescence, % of fluorescent control [16] -0.109% [at 18.6 µM] | fluorescence, % of Rose Bengal [12] 0.347% [at 18.6 µM] | fluorescence, % of fluorescent control [13] 0.907% [at 18.6 µM] | fluorescence, % of fluorescein control [14] -0.0264% [at 18.6 µM] | fluorescence, % of fluorescent control [15] 0.746% [at 18.6 µM]

CCCCCCCC(=O)Oc1c(Br)cc(C#N)cc1Br
active: Potency [4] 12.1 µM
inactive: Potency [1] | outcome [5] | outcome [6] | Potency [7] | outcome [8] | outcome [9] | Potency [10] | outcome [11] | outcome [16] | outcome [12] | Potency [13] | outcome [14] | Potency [15] | Potency [17]

CC(C)(C)CCCCCCOC(=O)c1ccccc1C(=O)OCCCCCCC(C)(C)C
inactive: Potency [19] | Potency [2] | outcome [3] | outcome [5] | outcome [6] | Potency [7] | outcome [8] | outcome [9] | Potency [10] | outcome [11] | outcome [16] | outcome [12] | Potency [13] | outcome [14] | Potency [15] | Potency [17]

COC(=O)C1=C(C)NC(C)=C(C(=O)OC(C)(C)CN(C)CCC(c2ccccc2)c2ccccc2)C1c1cccc([N+](=O)[O-])c1 (stereo not given)
active: Potency [4] 5.96 µM | Potency [18] 6.74 µM
inactive: outcome [5] | outcome [6] | Potency [7] | outcome [8] | outcome [9] | Potency [10] | outcome [11] | outcome [16] | outcome [12] | Potency [13] | outcome [14] | Potency [15] | Potency [17]

CC(C)COC(=O)c1ccc(O)cc1
inactive: Potency [1] | Potency [2] | outcome [5] | outcome [6] | Potency [7] | outcome [8] | outcome [9] | Potency [10] | outcome [11] | outcome [12] | Potency [13] | outcome [14] | Potency [17]
active: Potency [4] 12.2 µM

CC(CN(CCN(CC(C)OCCO)CC(C)OCCO)CC(C)OCCO)OCCO (stereo not given)
inactive: Potency [19] | Potency [1] | outcome [3] | outcome [5] | outcome [6] | Potency [7] | outcome [8] | outcome [9] | Potency [10] | outcome [11] | outcome [16] | outcome [12] | Potency [13] | outcome [14] | Potency [15]

O=C(c1ccccc1)C1CCC1
inactive: Potency [19] | Potency [1] | outcome [3] | outcome [5] | outcome [6] | Potency [7] | outcome [8] | outcome [9] | Potency [10] | outcome [11] | outcome [16] | outcome [12] | Potency [13] | outcome [14] | Potency [17]

CC(C(=O)O)c1ccc(C(=O)c2cccs2)cc1 (stereo not given)
inactive: Potency [1] | Potency [2] | outcome [3] | fluorescence, relative to Rose Bengal [5] 0.487% [at 18.6 µM] | fluorescence, % of fluorescein control [6] -0.0382% [at 18.6 µM] | fluorescence, % of triamterene [7] -0.243% [at 18.6 µM] | fluorescence, % of fluorescent control [8] 0.162% [at 18.6 µM] | fluorescence, % of fluorescein [9] 0.0235% [at 18.6 µM] | fluorescence, % of fluorescent control [10] -0.0817% [at 18.6 µM] | activity change [11] -0.0028% [at 18.6 µM] | fluorescence, % of fluorescent control [16] -0.0893% [at 18.6 µM] | fluorescence, % of Rose Bengal [12] -0.362% [at 18.6 µM] | fluorescence, % of fluorescent control [13] -0.005% [at 18.6 µM] | fluorescence, % of fluorescein control [14] -0.0792% [at 18.6 µM] | fluorescence, % of fluorescent control [15] 0.0525% [at 18.6 µM] | Potency [17] | Potency [18]

CC(C)(C)C(O)/C=C/c1ccc2c(c1)OCO2 (stereo not given)
inactive: Potency [1] | Potency [2] | outcome [3] | outcome [5] | outcome [6] | Potency [7] | outcome [8] | outcome [9] | Potency [10] | outcome [16] | outcome [12] | outcome [14] | Potency [15]

COc1ccc(/C=C/C(=O)c2ccc(OC)cc2OC)cc1
inactive: Potency [19] | Potency [1] | outcome [3] | outcome [5] | outcome [6] | Potency [7] | outcome [8] | outcome [9] | Potency [10] | outcome [11] | outcome [16] | outcome [12] | Potency [13] | outcome [14] | Potency [15] | Potency [17]

Oc1ccc2c(c1)Cc1ccccc1-2
inactive: Potency [2] | outcome [5] | outcome [6] | Potency [7] | outcome [8] | outcome [9] | Potency [10] | outcome [11] | outcome [16] | outcome [12] | Potency [13] | outcome [14] | Potency [15]
active: Potency [18] 19.5 µM

O=C1CC[C@@H](C(=O)O)N1
inactive: Potency [1] | Potency [2] | outcome [5] | outcome [6] | Potency [7] | outcome [8] | outcome [9] | Potency [10] | outcome [11] | outcome [12] | Potency [13] | outcome [14] | Potency [15] | Potency [17]

CCCCCCCCCCCSCC(=O)O
inactive: Potency [2] | outcome [3] | outcome [5] | outcome [6] | Potency [7] | outcome [8] | outcome [9] | Potency [10] | outcome [11] | outcome [12] | Potency [13] | outcome [14] | Potency [15]
